# Where “and” joins values, the source holds several entries; their conditions need not be identical. Identical values can stand only once. Results filed as inconclusive are left out. Where a structure was tested more than once in an assay, its records may differ in their call. Calls of active or inactive are those of the source. The calls were made as follows, unless noted: active = hit-call score of the fitted dose curve at least 0.9, where 1 is the maximum; inconclusive = response in the unintended direction; inactive = score below 0.9.
# Legend:
# [1] = target: Norway rat Vesicular Monoamine Transporter (VMAT2), neurotransmitter transporter, Slc18a2 (gene 25549) (UniProt Q01827); assay: NVS_TR_rVMAT2: NovaScreen (NVS) Transporter Assay for Norway rat Vesicular Monoamine Transporter (VMAT2), neurotransmitter transporter (AID 2283376);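 also: actives lower the bound radioligand signal below the DMSO level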
# Sequence of Norway rat Vesicular Monoamine Transporter (VMAT2), neurotransmitter transporter, Slc18a2 (gene 25549) (Q01827 whole entry, looked up): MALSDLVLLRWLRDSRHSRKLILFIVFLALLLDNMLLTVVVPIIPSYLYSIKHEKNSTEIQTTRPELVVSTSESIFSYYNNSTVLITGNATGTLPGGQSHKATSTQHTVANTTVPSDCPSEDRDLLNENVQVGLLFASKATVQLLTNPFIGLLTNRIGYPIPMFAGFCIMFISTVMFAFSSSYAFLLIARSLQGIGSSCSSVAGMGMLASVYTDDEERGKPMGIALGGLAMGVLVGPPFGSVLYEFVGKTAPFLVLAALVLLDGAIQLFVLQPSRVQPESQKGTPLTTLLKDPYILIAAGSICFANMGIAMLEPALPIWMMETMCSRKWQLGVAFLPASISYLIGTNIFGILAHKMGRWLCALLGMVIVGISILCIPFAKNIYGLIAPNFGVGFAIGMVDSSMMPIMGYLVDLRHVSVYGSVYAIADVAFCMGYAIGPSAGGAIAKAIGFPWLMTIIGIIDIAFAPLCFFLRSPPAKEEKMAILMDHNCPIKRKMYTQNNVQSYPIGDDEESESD
# Outline: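 Using rat forebrain membranes, specific radioligand binding to VMAT2 was measured by filtration and scintillation counting after 1 hour. Chemicals screened at 25 uM in duplicate, actives retested in concentration series, DMSO baseline.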
# [2] = target: human Norepinephrine Transporter (NET), SLC6A2 (gene 6530) (UniProt P23975); assay: NVS_TR_hNET: NovaScreen (NVS) Transporter Assay for human Norepinephrine Transporter (NET) (AID 2283377);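 also: cell-free membrane protein extracted from CHO cells expressing human NET; displacement of radioligand from human NET seen as loss of scintillation signal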
# Sequence of human Norepinephrine Transporter (NET), SLC6A2 (gene 6530) (P23975 whole entry, looked up): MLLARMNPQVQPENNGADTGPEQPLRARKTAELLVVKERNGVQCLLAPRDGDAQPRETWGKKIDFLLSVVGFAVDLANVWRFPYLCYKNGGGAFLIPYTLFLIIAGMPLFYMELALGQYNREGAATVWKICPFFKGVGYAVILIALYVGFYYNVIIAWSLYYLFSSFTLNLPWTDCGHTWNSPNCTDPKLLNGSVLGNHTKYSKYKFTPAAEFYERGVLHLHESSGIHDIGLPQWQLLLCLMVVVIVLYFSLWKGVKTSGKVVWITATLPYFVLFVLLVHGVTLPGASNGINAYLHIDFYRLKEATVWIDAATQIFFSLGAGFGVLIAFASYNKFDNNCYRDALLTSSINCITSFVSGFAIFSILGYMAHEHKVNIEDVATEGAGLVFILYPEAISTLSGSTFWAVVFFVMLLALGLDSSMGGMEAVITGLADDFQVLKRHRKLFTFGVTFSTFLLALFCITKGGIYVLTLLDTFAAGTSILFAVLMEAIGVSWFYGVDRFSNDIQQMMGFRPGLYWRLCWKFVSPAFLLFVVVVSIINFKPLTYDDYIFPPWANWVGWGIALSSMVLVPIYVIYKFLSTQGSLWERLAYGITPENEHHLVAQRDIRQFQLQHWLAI
# Outline: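 Single-concentration duplicate screen at 25 uM, then concentration-response for actives; displacement of specific radioligand from human NET in CHO membrane extracts, filter-based scintillation detection at 1 h relative to DMSO.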
# [3] = target: mouse Estrogen Receptor alpha (Era), Esr1 (gene 13982) (UniProt P19785); assay: NVS_NR_mERa: NovaScreen (NVS) Nuclear Receptor Binding Assay for mouse Estrogen Receptor alpha (Era) (AID 2283378);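 also: hit means loss of bound radioligand signal relative to DMSO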
# Sequence of mouse Estrogen Receptor alpha (Era), Esr1 (gene 13982) (P19785 whole entry, looked up): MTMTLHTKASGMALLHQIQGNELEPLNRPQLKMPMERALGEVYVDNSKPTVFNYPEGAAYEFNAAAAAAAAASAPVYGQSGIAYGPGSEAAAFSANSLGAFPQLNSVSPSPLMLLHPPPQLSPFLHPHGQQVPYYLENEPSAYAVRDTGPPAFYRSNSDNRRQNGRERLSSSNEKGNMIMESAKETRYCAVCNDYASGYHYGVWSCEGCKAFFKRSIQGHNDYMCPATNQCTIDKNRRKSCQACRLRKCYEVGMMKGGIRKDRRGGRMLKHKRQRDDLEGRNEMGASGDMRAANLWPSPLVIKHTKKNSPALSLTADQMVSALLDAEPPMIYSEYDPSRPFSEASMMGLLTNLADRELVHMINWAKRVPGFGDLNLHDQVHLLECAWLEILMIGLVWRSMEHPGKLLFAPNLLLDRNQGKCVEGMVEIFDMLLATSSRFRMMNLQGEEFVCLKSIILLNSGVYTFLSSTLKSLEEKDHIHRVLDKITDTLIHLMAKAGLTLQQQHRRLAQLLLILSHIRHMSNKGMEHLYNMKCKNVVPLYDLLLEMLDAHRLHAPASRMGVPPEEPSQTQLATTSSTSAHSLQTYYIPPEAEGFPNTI
# Outline: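 Cell-free radioligand binding with extracted mouse Era protein; competitive displacement of radiolabelled ligand, read by filter-based scintillation counting 18 hours after dosing. Loss of signal versus DMSO baseline taken as binding; single screening concentration 25 uM, actives followed in concentration series.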
# [4] = target: Estrogen receptor beta (Homo sapiens) (UniProt Q92731); assay: OT_ER_ERbERb_1440: Odyssey Thera (OT) 24-hour HEK293T Protein-Complementation Assay for Estrogen Receptor-beta/-beta Homodimer (AID 2283380);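 also: fluorescence gain from ER beta LBD homodimer complementation read by laser scanning cytometry; scored as signal increase over DMSO baseline for both agonists and antagonists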
# Sequence of Estrogen receptor beta (Homo sapiens) (Q92731 whole entry, looked up, the tested form may be a part): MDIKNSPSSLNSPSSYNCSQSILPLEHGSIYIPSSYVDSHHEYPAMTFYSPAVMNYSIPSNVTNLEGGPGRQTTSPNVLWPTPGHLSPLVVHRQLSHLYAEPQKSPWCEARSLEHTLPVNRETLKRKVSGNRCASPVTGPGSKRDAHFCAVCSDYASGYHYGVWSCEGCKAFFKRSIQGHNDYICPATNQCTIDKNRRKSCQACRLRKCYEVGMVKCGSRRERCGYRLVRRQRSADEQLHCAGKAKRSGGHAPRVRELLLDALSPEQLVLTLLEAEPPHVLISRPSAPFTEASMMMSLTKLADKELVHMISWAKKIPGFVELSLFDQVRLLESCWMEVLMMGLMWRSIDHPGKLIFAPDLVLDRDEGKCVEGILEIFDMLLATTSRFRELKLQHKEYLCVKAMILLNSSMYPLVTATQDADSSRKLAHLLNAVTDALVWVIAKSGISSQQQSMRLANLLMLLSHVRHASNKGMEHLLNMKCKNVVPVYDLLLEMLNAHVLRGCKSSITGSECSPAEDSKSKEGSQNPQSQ
# Outline: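 Fluorescence increase, nuclear for agonists or whole-cell for antagonists, relative to DMSO vehicle, quantified by laser scanning cytometer after fixation and Draq5 staining. Readout from 24 h treatment of HEK293T cells carrying complementation-paired ER beta LBD (aa 310-547).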
# [5] = target: Estrogen receptor (Homo sapiens) (UniProt P03372); assay: OT_ERa_GFPERaERE_0480: Odyssey Thera (OT) 8-hour HeLa Transcription Induction Assay for Estrogen Receptor (AID 2283381; active = hit-call score of the fitted dose curve at least 0.9, where 1 is the maximum; inactive = score below 0.9)
# Sequence of Estrogen receptor (Homo sapiens) (P03372 whole entry, looked up): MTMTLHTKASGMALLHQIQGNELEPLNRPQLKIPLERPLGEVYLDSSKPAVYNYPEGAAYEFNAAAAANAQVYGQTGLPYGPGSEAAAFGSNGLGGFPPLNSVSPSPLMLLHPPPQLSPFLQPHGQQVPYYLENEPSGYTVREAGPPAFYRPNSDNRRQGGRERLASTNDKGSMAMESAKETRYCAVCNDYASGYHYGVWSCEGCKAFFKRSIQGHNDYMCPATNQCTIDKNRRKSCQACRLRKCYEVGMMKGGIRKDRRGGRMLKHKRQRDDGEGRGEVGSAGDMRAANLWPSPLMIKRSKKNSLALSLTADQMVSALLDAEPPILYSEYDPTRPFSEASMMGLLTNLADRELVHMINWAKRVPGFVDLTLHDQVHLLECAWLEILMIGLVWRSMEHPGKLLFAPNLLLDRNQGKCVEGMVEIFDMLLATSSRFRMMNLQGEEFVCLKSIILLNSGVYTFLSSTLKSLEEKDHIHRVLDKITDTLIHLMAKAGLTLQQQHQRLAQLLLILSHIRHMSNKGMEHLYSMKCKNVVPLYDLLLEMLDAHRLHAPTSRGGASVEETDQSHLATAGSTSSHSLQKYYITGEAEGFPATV
# Outline: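 GFP-ERE reporter, HeLa, 8 h exposure. Readout: fluorescence microscopy, high-content image analysis. Fit direction positive vs DMSO negative control.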
# [6] = target: Estrogen receptor (Homo sapiens) (UniProt P03372); assay: OT_ERa_GFPERaERE_0120: Odyssey Thera (OT) 2-hour HeLa Transcription Induction Assay for Estrogen Receptor (AID 2283382)
# Outline: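 Fluorescence microscopy read-out: inducible fluorescent protein reporter in HeLa cells, imaged 2 h post-dose. Signal increase over DMSO negative control fitted as single primary endpoint via high content image analysis.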
# [7] = target: Peroxisome proliferator-activated receptor gamma (Homo sapiens) (UniProt P37231); assay: OT_PPARg_PPARgSRC1_0480: Odyssey Thera (OT) 8-hour Protein-Complementation Assay for Peroxisome Proliferator-activated Receptor Gamma / SRC-1 Co-activator (AID 2283387)
# Sequence of Peroxisome proliferator-activated receptor gamma (Homo sapiens) (P37231 whole entry, looked up, the tested form may be a part): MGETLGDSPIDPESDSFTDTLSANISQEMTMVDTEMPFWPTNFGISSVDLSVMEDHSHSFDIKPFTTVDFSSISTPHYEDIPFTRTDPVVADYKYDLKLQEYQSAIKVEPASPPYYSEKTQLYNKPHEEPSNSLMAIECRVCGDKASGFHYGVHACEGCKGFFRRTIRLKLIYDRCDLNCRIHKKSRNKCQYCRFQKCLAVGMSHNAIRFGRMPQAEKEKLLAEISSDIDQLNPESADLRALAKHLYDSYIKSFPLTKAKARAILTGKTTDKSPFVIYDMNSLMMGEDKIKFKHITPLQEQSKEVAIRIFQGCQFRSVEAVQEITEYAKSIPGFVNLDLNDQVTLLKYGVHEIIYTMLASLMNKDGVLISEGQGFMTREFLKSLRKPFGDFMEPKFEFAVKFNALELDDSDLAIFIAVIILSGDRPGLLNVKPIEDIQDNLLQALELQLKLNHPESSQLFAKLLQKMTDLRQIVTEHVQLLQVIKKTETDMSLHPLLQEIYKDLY
# Outline: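 Read-out: 488 nm N/C fluorescence ratio from complemented Venus YFP fragments, ≥350 cells per image, gain-of-signal fitted against DMSO baseline. Fusions of PPARg/SRC-1 with IFP1/IFP2 expressed transiently in HEK293T; compounds applied 8 h.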
# [8] = target: Peroxisome proliferator-activated receptor gamma (Homo sapiens) (UniProt P37231); assay: OT_PPARg_PPARgSRC1_1440: Odyssey Thera (OT) 24-hour Protein-Complementation Assay for Peroxisome Proliferator-activated Receptor Gamma/ SRC-1 Co-activator (AID 2283388)
# Outline: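 HEK293T cells transiently transfected with PPARg and SRC-1 fused via (Gly4Ser)2 linker to split Venus YFP fragments (IFP1/IFP2) were dosed 24 h; fixed, Draq5-stained, imaged at 488/635 nm; nuclear/cytoplasmic fluorescence ratio scored versus DMSO baseline, gain-of-signal.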
# [9] = target: Agonist Androgen Response Element (ARE), AR (gene 367) (UniProt P10275); assay: OT_AR_ARELUC_AG_1440: Odyssey Thera (OT) 24-hour CHO-K1 Luciferase Assay for Agonist Androgen Response Element (ARE) (AID 2283379)
# Sequence of Agonist Androgen Response Element (ARE), AR (gene 367) (P10275 whole entry, looked up): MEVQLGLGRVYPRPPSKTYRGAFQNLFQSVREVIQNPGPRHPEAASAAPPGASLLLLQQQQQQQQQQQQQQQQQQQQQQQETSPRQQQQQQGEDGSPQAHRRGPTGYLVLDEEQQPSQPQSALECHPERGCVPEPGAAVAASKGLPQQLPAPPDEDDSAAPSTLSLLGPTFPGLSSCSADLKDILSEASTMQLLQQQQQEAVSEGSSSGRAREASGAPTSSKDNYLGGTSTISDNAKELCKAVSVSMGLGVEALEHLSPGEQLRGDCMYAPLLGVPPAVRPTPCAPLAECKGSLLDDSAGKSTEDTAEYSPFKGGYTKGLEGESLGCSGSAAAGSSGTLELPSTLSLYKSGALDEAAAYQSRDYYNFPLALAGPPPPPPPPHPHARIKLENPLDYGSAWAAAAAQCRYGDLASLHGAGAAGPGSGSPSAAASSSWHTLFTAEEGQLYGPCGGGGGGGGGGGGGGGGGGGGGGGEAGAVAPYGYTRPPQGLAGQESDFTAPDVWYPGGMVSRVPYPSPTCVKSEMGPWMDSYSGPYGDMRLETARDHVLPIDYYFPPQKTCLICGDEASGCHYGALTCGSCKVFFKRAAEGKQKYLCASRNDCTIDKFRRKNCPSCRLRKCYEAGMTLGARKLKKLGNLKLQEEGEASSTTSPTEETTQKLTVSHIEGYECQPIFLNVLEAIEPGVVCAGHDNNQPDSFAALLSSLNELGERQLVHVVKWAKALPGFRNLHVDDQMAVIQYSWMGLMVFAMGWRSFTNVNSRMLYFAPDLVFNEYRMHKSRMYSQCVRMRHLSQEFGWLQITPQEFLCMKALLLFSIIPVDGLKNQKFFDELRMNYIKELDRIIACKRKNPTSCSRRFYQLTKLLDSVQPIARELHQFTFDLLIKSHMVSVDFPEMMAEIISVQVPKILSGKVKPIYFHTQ
# Outline: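 Readout: luciferase bioluminescence from CHO-K1 ARE-luc cells, measured 24 h post-dosing; agonism = increased mean luminescence vs DMSO controls, fitted in positive direction.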
# [10] = target: Bile acid receptor (Homo sapiens) (UniProt Q96RI1); assay: OT_FXR_FXRSRC1_1440: Odyssey Thera (OT) 24-hour HEK293T Protein-Complementation Assay for Farnesoid X receptor/SRC-1 Co-activator (AID 2283384)
# Sequence of Bile acid receptor (Homo sapiens) (Q96RI1 whole entry, looked up, the tested form may be a part): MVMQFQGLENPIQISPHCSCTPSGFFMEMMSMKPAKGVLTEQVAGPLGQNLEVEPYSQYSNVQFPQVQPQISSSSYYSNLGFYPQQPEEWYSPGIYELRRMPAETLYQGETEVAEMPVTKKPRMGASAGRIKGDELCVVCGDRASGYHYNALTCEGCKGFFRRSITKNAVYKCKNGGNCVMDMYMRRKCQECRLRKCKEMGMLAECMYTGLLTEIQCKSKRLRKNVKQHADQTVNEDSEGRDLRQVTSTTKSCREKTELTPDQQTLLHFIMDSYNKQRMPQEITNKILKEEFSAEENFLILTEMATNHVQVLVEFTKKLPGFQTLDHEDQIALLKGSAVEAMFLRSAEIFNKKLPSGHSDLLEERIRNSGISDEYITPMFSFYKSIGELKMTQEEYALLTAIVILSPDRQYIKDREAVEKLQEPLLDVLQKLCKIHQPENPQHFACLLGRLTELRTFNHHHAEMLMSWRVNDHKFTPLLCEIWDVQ
# Outline: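 Fluorescence readout, 24 h post-dose, HEK293T; FXR and SRC-1 fused to complementary reporter fragments, association reconstitutes signal. Positive-direction fit vs DMSO baseline.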
# [11] = CEETOX_H295R_11DCORT: CeeTox H295R High-throughput Steroidogenesis Assay for 11-Deoxycortisol (11DCORT) (AID 2283432; active = hit-call score of the fitted dose curve at least 0.9, where 1 is the maximum; inactive = score below 0.9); settings: actives raise or lower the signal
# Outline: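 H295R cells; 10 uM forskolin prestim 48 h; compound in 0.1% DMSO 48 h; media extracted with MTBE; 11-deoxycortisol by LC-MS/MS, 7-point standard curve; gain/loss vs DMSO baseline; viability by MTT in same wells.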
# [12] = CEETOX_H295R_OHPREG: CeeTox H295R High-throughput Steroidogenesis Assay for OH-Pregnenolone (OHPREG) (AID 2283434; active = hit-call score of the fitted dose curve at least 0.9, where 1 is the maximum; inactive = score below 0.9); settings: actives raise or lower the signal
# Outline: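 Secreted 17alpha-hydroxypregnenolone measured by HPLC-MS/MS after liquid-liquid extraction. Human adrenal H295R cells received 48 h forskolin (10 uM) stimulation before 48 h chemical exposure at 0.1% final DMSO; MTT viability in same wells; bidirectional fit against DMSO.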
# [13] = CEETOX_H295R_OHPROG: CeeTox H295R High-throughput Steroidogenesis Assay for OH-Progesterone (OHPROG) (AID 2283435; active = hit-call score of the fitted dose curve at least 0.9, where 1 is the maximum; inactive = score below 0.9;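 as to AC50: 17alpha-hydroxyprogesterone secreted into medium measured by HPLC-MS/MS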); settings: actives raise or lower the signal
# Outline: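 HPLC-MS/MS quantification of 17alpha-hydroxyprogesterone secreted by H295R cells after 48 h chemical exposure, following 48 h 10 uM forskolin prestimulation. Gain or loss of signal fitted relative to DMSO. Viability checked by MTT in the same wells.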
# [14] = CEETOX_H295R_ANDR: CeeTox H295R High-throughput Steroidogenesis Assay for Androstenedione (ANDR) (AID 2283436; active = hit-call score of the fitted dose curve at least 0.9, where 1 is the maximum; inactive = score below 0.9); settings: actives raise or lower the signal
# Outline: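 Medium from 48 h chemical-treated H295R adrenal cells was extracted with MTBE and androstenedione measured by LC-MS/MS. Activity was fit in both directions relative to DMSO. Cytotoxic concentrations were re-tested after dilution until MTT viability reached ≥70%.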
# [15] = CEETOX_H295R_CORTIC: CeeTox H295R High-throughput Steroidogenesis Assay for Corticosterone (CORTIC) (AID 2283437; active = hit-call score of the fitted dose curve at least 0.9, where 1 is the maximum; inactive = score below 0.9); settings: actives raise or lower the signal
# Outline: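 Medium corticosterone was quantified by tandem mass spectrometry following 48 hours of chemical exposure (0.1% DMSO) in human H295R cells previously stimulated 48 hours with 10 uM forskolin. Viability checked by MTT; chemicals diluted and retested when viability fell below 70%.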
# [16] = CEETOX_H295R_CORTISOL: CeeTox H295R High-throughput Steroidogenesis Assay for Cortisol (AID 2283438; active = hit-call score of the fitted dose curve at least 0.9, where 1 is the maximum; inactive = score below 0.9;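 also: cortisol secreted into medium quantified by LC-MS/MS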); settings: actives raise or lower the signal
# Outline: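 Read-out: cortisol in culture medium by reverse-phase C18 HPLC with ESI-positive tandem MS, after MTBE liquid-liquid extraction. Cells: human adrenal H295R, forskolin-primed (10 uM, 48 h) before 48 h chemical exposure in 0.1% DMSO.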
# [17] = CEETOX_H295R_DOC: CeeTox H295R High-throughput Steroidogenesis Assay for DOC (AID 2283439; active = hit-call score of the fitted dose curve at least 0.9, where 1 is the maximum; inactive = score below 0.9); settings: actives raise or lower the signal
# Outline: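 Human adrenocortical H295R cells, passages up to 10, received 10 uM forskolin for 48 h before chemical addition. After another 48 h exposure in 0.1% DMSO, secreted DOC was measured by LC-MS/MS, with gain or loss fitted against DMSO controls.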
# [18] = target: Bile acid receptor (Homo sapiens) (UniProt Q96RI1); assay: OT_FXR_FXRSRC1_0480: Odyssey Thera (OT) 8-hour HEK293T Protein-Complementation Assay for Farnesoid X receptor/SRC-1 Co-activator (AID 2283383)
# Outline: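 Fluorescence intensity read-out, 8 h post-dose, HEK293T protein-fragment complementation; FXR bait and SRC-1 prey each linked to reporter fragments. Activity scored as signal increase over DMSO negative control.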
compound,measurement,setting,value
CCCCNC(=O)OCC#CI,AC50,[1],1.59 µM (active) and 4.96 µM (active)
same,AC50,[2],9.04 µM (active) and 9.55 µM (active)
same,outcome,[3],inactive
same,outcome,[4],inactive
same,AC50,[5],86.8 µM (active)
same,AC50,[6],12.1 µM (active)
same,outcome,[7],inactive
same,outcome,[8],inactive
CS/C(C)=N/OC(=O)N(C)SN(C)C(=O)O/N=C(\C)SC,outcome,[9],inactive
same,outcome,[4],inactive
same,AC50,[5],93.3 µM (active)
same,outcome,[6],inactive
same,outcome,[10],inactive
same,outcome,[7],inactive
same,outcome,[8],inactive
N#CC(CCc1ccc(Cl)cc1)(Cn1cncn1)c1ccccc1 (configuration not stated),outcome,[9],inactive
same,outcome,[4],inactive
same,outcome,[5],inactive
same,outcome,[6],inactive
same,outcome,[7],inactive
same,outcome,[8],inactive
same,outcome,[11],inactive
same,outcome,[12],inactive
same,AC50,[13],0.36 µM (active)
same,outcome,[14],inactive
same,outcome,[15],inactive
same,AC50,[16],0.386 µM (active)
same,outcome,[17],inactive
Cc1cc(Cl)ccc1OCC(=O)O,AC50,[9],24 µM (active)
same,outcome,[9],inactive
same,outcome,[5],inactive
same,outcome,[6],inactive
same,outcome,[7],inactive
same,outcome,[8],inactive
same,outcome,[11],inactive
same,outcome,[12],inactive
same,outcome,[13],inactive
same,outcome,[14],inactive
same,outcome,[15],inactive
same,outcome,[16],inactive
same,outcome,[17],inactive
Cc1c(F)c(F)c(COC(=O)C2C(/C=C(\Cl)C(F)(F)F)C2(C)C)c(F)c1F (configuration not stated),outcome,[4],inactive
same,outcome,[5],inactive
same,outcome,[6],inactive
same,outcome,[18],inactive
same,outcome,[10],inactive
same,outcome,[7],inactive
same,outcome,[8],inactive
same,outcome,[11],inactive
same,outcome,[12],inactive
same,outcome,[13],inactive
same,outcome,[15],inactive
same,outcome,[16],inactive
same,outcome,[17],inactive
C#CCOS(=O)OC1CCCCC1Oc1ccc(C(C)(C)C)cc1 (configuration not stated),outcome,[4],inactive
same,outcome,[5],inactive
same,outcome,[6],inactive
same,AC50,[18],21.4 µM (active)
same,AC50,[10],31.1 µM (active)
same,outcome,[7],inactive
same,outcome,[8],inactive
COP(N)(=O)SC (configuration not stated),outcome,[4],inactive
same,outcome,[5],inactive
same,outcome,[6],inactive
same,outcome,[18],inactive
same,outcome,[10],inactive
same,outcome,[7],inactive
same,outcome,[8],inactive
CNC(=O)ON=CC(C)(C)SC,outcome,[5],inactive
same,outcome,[6],inactive
same,outcome,[18],inactive
same,outcome,[10],inactive
same,outcome,[7],inactive
same,outcome,[8],inactive
CC(Oc1ccc(Cl)cc1Cl)C(=O)O (configuration not stated),outcome,[5],inactive
same,outcome,[6],inactive
same,outcome,[18],inactive
same,outcome,[7],inactive
same,outcome,[8],inactive
CCCN(CCC)c1c([N+](=O)[O-])cc(S(N)(=O)=O)cc1[N+](=O)[O-],outcome,[4],inactive
same,outcome,[5],inactive
same,outcome,[6],inactive
same,outcome,[7],inactive
same,outcome,[8],inactive
CCNc1nc(Cl)nc(NCC)n1,outcome,[4],inactive
same,outcome,[5],inactive
same,outcome,[6],inactive
same,outcome,[18],inactive
same,outcome,[10],inactive
same,outcome,[7],inactive
same,outcome,[8],inactive
same,outcome,[11],inactive
same,outcome,[12],inactive
same,outcome,[13],inactive
same,outcome,[15],inactive
same,outcome,[16],inactive
same,outcome,[17],inactive
COc1nc(NC(C)C)nc(NC(C)C)n1,outcome,[4],inactive
same,outcome,[5],inactive
same,outcome,[6],inactive
same,outcome,[18],inactive
same,outcome,[7],inactive
same,outcome,[8],inactive
same,outcome,[11],inactive
same,outcome,[12],inactive
same,outcome,[13],inactive
same,outcome,[15],inactive
same,outcome,[16],inactive
same,outcome,[17],inactive
C=CCC1=C(C)[C@@H](OC(=O)[C@@H]2[C@@H](C=C(C)C)C2(C)C)CC1=O,outcome,[5],inactive
same,outcome,[6],inactive
same,AC50,[18],16.6 µM (active)
same,AC50,[10],50 µM (active)
same,outcome,[7],inactive
same,outcome,[8],inactive
Fc1ccc(Oc2ccnc3cc(Cl)cc(Cl)c23)cc1,outcome,[4],inactive
same,outcome,[5],inactive
same,outcome,[6],inactive
same,AC50,[18],12.6 µM (active)
same,AC50,[10],29.1 µM (active)
same,outcome,[7],inactive
same,outcome,[8],inactive

# From PubChem BioAssay (EPA / NIEHS)
